Measured values reported in the supplement of paper PMC9023506.
Counter-ions that a name gives are not always drawn.

What follows are compounds tested on Danio rerio larvae (5 dpf) (assay: activity during first hour (no stimuli), difference vs DMSO (percentage points (treated minus DMSO)); higher = more of the behaviour than the DMSO vehicle control). Settings: 10 µM; exposure time: 3 h pre-incubation + 3 h imaging.
Experimental: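 5-dpf wild-type zebrafish larvae were imaged in 96-well plates. They were treated with 190 Tocris FDA-approved drugs at 10 µM (1 µl/ml DMSO) for 3 h before and 3 h during imaging at 28.5 °C, 48 larvae per drug. Automated image analysis gave % time moving and optomotor responses. Values are drug group mean minus DMSO vehicle mean (n=844), in percentage points, for 10 behaviours.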

| Compound | activity during first hour |
| --- | --- |
| Nc1cccc2c1CN(C1CCC(=O)NC1=O)C2=O (stereo not given) [Lenalidomide] | -5.68 |
| CC(C)N(CCCCOCC(=O)NS(C)(=O)=O)c1cnc(-c2ccccc2)c(-c2ccccc2)n1 [Selexipag] | 4.1 |
| C=CC(=O)N1CCC[C@@H](n2nc(-c3ccc(Oc4ccccc4)cc3)c3c(N)ncnc32)C1 [Ibrutinib] | -6.62 |
| O=C(O)CCCc1ccccc1 [Sodium 4-Phenylbutyrate] | 3.48 |
| Nc1cc(N2CCCCC2)nc(N)[n+]1[O-] [Minoxidil] | 2.82 |
| CS(=O)(=O)CCNCc1ccc(-c2ccc3ncnc(Nc4ccc(OCc5cccc(F)c5)c(Cl)c4)c3c2)o1 [Lapatinib] | -5.32 |
| CNS(=O)(=O)Cc1ccc2[nH]cc(CCN(C)C)c2c1 [Sumatriptan succinate] | 7.71 |
| Nc1nc(NC2CC2)c2ncn([C@H]3C=C[C@@H](CO)C3)c2n1 [Abacavir hemisulfate] | 8.55 |
| CCCCCCCN(CC)CCCC(O)c1ccc(NS(C)(=O)=O)cc1 (stereo not given) [Ibutilide hemifumarate] | -4.99 |
| CNC(=O)c1ccccc1Sc1ccc2c(/C=C/c3ccccn3)n[nH]c2c1 [Axitinib] | -2.72 |
| Cc1cc(C2CCCCC2)n(O)c(=O)c1 [Ciclopirox] | 2.44 |
| CC[C@H]1OC(=O)[C@H](C)[C@@H](O[C@H]2C[C@@](C)(OC)[C@@H](O)[C@H](C)O2)[C@H](C)[C@@H](O[C@@H]2O[C@H](C)C[C@H](N(C)C)[C@H]2O)[C@](C)(O)C[C@@H](C)CN(C)[C@H](C)[C@@H](O)[C@]1(C)O [Azithromycin] | -12.2 |
| CCOc1cc(CC(=O)N[C@@H](CC(C)C)c2ccccc2N2CCCCC2)ccc1C(=O)O [Repaglinide] | 5.41 |
| Cc1ccc(-c2cc(C(F)(F)F)nn2-c2ccc(S(N)(=O)=O)cc2)cc1 [Celecoxib] | -5.35 |
| CCOC(=O)c1ncn2c1CN(C)C(=O)c1cc(F)ccc1-2 [Flumazenil] | 2.88 |
| O=C(O)C[C@H](O)C[C@H](O)/C=C/c1c(C2CC2)nc2ccccc2c1-c1ccc(F)cc1 [Pitavastatin calcium] | -0.557 |
| O=c1n(CCCN2CCN(c3cccc(Cl)c3)CC2)nc2ccccn12 [Trazodone hydrochloride] | -0.623 |
| Cc1nnc(C(C)C)n1C1C[C@H]2CC[C@@H](C1)N2CC[C@H](NC(=O)C1CCC(F)(F)CC1)c1ccccc1 (stereo in doubt) [Maraviroc] | -3.61 |
| CC(CCc1ccc(O)cc1)NCCc1ccc(O)c(O)c1 (stereo not given) [Dobutamine hydrochloride] | -1.97 |
| O=C(c1ccc(OCCN2CCCCC2)cc1)c1c(-c2ccc(O)cc2)sc2cc(O)ccc12 [Raloxifene hydrochloride] | -5.98 |

| Compound | activity during first hour |
| --- | --- |
| CC(C)[C@H]1CC[C@H](C(=O)N[C@H](Cc2ccccc2)C(=O)O)CC1 [Nateglinide] | 4.52 |
| CCCCC1=NC2(CCCC2)C(=O)N1Cc1ccc(-c2ccccc2-c2nnn[nH]2)cc1 [Irbesartan] | 3.29 |
| CC(=O)S[C@@H]1CC2=CC(=O)CC[C@]2(C)[C@H]2CC[C@@]3(C)[C@@H](CC[C@@]34CCC(=O)O4)[C@H]12 [Spironolactone] | -0.165 |
| CC(=O)O[C@H]1C(=O)[C@@]2(C)[C@H]([C@H](OC(=O)c3ccccc3)[C@]3(O)C[C@H](OC(=O)[C@H](O)[C@@H](NC(=O)c4ccccc4)c4ccccc4)C(C)=C1C3(C)C)[C@]1(OC(C)=O)CO[C@@H]1C[C@@H]2O [Taxol] | 1.84 |
| CC(C)(C#N)c1cc(Cn2cncn2)cc(C(C)(C)C#N)c1 [Anastrozole] | 3.37 |
| C#C[C@]1(O)CC[C@H]2[C@@H]3CCC4=CC(=O)CC[C@@H]4[C@H]3CC[C@@]21CC [Levonorgestrel] | -8.15 |
| Cc1nc(Nc2ncc(C(=O)Nc3c(C)cccc3Cl)s2)cc(N2CCN(CCO)CC2)n1 [Dasatinib] | -11.4 |
| NC(=O)N1c2ccccc2C=Cc2ccccc21 [Carbamazepine] | -2.68 |
| CC(=O)Oc1cc2c(s1)CCN(C(C(=O)C1CC1)c1ccccc1F)C2 (stereo not given) [Prasugrel] | -1.24 |
| CC(=O)NC[C@H]1CN(c2ccc(N3CCOCC3)c(F)c2)C(=O)O1 [Linezolid] | 3.81 |
| NC(=O)OCC(COC(N)=O)c1ccccc1 [Felbamate] | -2.12 |
| CC1(C)O[C@@H]2[C@@H](CO[C@@]3(COS(N)(=O)=O)OC(C)(C)O[C@@H]23)O1 [Topiramate] | 10.7 |
| CC(C)COCC(CN(Cc1ccccc1)c1ccccc1)N1CCCC1 (stereo not given) [Bepridil hydrochloride] | 0.257 |
| CCc1ccc(CCOc2ccc(CC3SC(=O)NC3=O)cc2)nc1 (stereo not given) [Pioglitazone hydrochloride] | -5.36 |
| C[C@]12CCC(=O)C=C1CC[C@@H]1[C@@H]2[C@@H](O)C[C@@]2(C)[C@H]1CC[C@]2(O)C(=O)CO [Hydrocortisone] | 3.43 |
| Nc1ncn([C@@H]2O[C@H](CO)[C@@H](O)[C@H]2O)c(=O)n1 [5-Azacytidine] | 4.78 |
| CCOC(=O)C1=C(COCCN)NC(C)=C(C(=O)OC)C1c1ccccc1Cl (stereo not given) [Amlodipine besylate] | 2.38 |
| Nc1nc(Cl)nc2c1ncn2[C@@H]1O[C@H](CO)[C@@H](O)[C@@H]1F [Clofarabine] | -3.77 |
| CC(C)(C)NC(=O)[C@@H]1C[C@@H]2CCCC[C@@H]2CN1C[C@@H](O)[C@H](Cc1ccccc1)NC(=O)[C@H](CC(N)=O)NC(=O)c1ccc2ccccc2n1 [Saquinavir mesylate] | -9.81 |
| CNC(=O)c1cc(Oc2ccc(NC(=O)Nc3ccc(Cl)c(C(F)(F)F)c3)cc2)ccn1 [Sorafenib] | 3.08 |
